Screens from PubChem.
Not all results are given here.
aSyn 5UTR act: Activators working through SNCA 5'UTR binding (MLPCN); AID 1814; 300,000 tested, 7.1% active; activity score, % (tested at 7.5 µM), hits read low; alpha-synuclein 5'UTR reporter, activators screen; in the data active means activity score below about -60%
The depositor's hits bear a star; ! = repeats disagree.

SMILES	aSyn 5UTR act
COc1ccc(NC(=O)c2ccc3ccccc3c2)cc1	-92*
COC(c1ccccc1)c1nnc(CCC(=O)N(C)CCOc2ccccc2)o1 (configuration not stated)	-83*
CCN1/C(=C\C(=S)Nc2ccccc2)Sc2ccccc21	-144*
Cc1ccc(Nc2c([N+](=O)[O-])ccc3c2=NC2(CCCCC2)N=3)cc1	-68*
CCN(CC)S(=O)(=O)c1ccc(NC(=O)c2ccccn2)cc1	-120*
O=C1NC(=Nc2ccccc2)/C(=C/c2ccco2)S1	-65*
C=CCN1C(=O)CS/C1=N\N=C\c1cccc([N+](=O)[O-])c1	-73*
COc1cccc(-c2nnc3sc(-c4ccccn4)nn23)c1	-103*
COCCNc1c(-c2cc3ccc(C)c(C)c3[nH]c2=O)nc2ccccn12	-153*
O=c1[nH]cnc2nn(-c3ccccc3)nc12	-82*
CCCC1=[N+](CC(=O)c2ccccc2)CCn2c(C)ccc21	-74*
O=C(Nc1cc(Cl)ccc1-n1cncn1)c1ccc([N+](=O)[O-])o1	-70*
O=C(CSCC(=O)Nc1nc(-c2ccc3c(c2)OCO3)cs1)Nc1nccs1	-111*
CCOc1ccc(-c2csc3nc[nH]c(=O)c23)cc1	-154*
Cc1ccc(NC(=O)c2cc3cccc([N+](=O)[O-])c3[nH]2)cc1	-110*
Cc1ccc(-n2nc3ccc(NC(=O)C(C)C)cc3n2)cc1	-137*
CCN(CC)c1ccc(NC(=O)C2CC3CCC2C3)cc1 (configuration not stated)	-68*
CC(=O)Nc1ccc2nc(N)sc2c1	-107*
Fc1ccccc1/C=N/Nc1ncnc2ccccc12	-241*
O=C(N/N=C/c1cccs1)c1cccc(NC(=O)c2ccc(Cl)cc2)c1	59
CCOc1ccccc1C(=O)Nc1nnc(CC)s1	-93*
Cc1cc(/C=N/NC(=O)c2ccccc2F)c(C)n1-c1ccccc1	-133*
CC(=O)Nc1ccc(NC(=O)c2ccco2)cc1	-71*
O=c1c2ccccc2cnn1CCOc1ccccc1	72
O=C(/C=C/c1ccc([N+](=O)[O-])cc1)Nc1cccnc1	-150*
SMILES	aSyn 5UTR act
CC(=O)c1ccc(NC(=O)Nc2cccc(Cl)c2)cc1	-82*
Cc1c(-c2nc(N)nc(Nc3ccc(F)cc3)n2)oc2ccccc12	-95*
O=C(Nc1ccc2ccccc2c1)c1ccc(NS(=O)(=O)c2ccc(Br)s2)cc1	-102*
Cc1ccc(OCC(=O)c2ccc3c(c2)CCCC3)cc1C	-84*
CS(=O)(=O)Nc1cccc(C2=NN(S(C)(=O)=O)C(c3ccc4c(c3)OCO4)C2)c1 (configuration not stated)	-86*
O=C(CC(=O)c1ccccc1)Nc1ccccc1	-110*
CN(C)C(CNC(=O)c1ccc2ccccc2c1)c1ccco1 (configuration not stated)	-62*
CCCCCc1nc2c(C#N)c(-c3ccc(Cl)cc3)ccn2n1	-65*
O=C(Nc1nc2c(s1)CN(Cc1ccccc1)CC2)C1CCC1	-108*
N=C1C(c2nc3ccccc3s2)=C(O)CN1Cc1ccccc1	-342*
CC(=O)NC1=NC(=O)/C(=C/c2cc(C)n(-c3ccc(NC(C)=O)cc3)c2C)S1	-80*
O=C(Nc1ccccc1)c1cccc(N2CCCC2=O)c1	-117*
O=C(c1ccco1)N1CCC(c2ccccc2)C1 (configuration not stated)	-109*
Cc1cccc(NC(=S)NNC(=O)c2ccccc2Br)c1	-129*
CCOc1ccc(/C=C2/Sc3ccc(C(=O)N4CCN(C(=O)c5ccco5)CC4)cc3N(C)C2=O)cc1OC	53
COc1cc(/C=N/N2CCOCC2)ccc1OCc1ccc(Cl)cc1	-66*
CN1N=C2c3ccccc3CCC2C1c1ccc(C(F)(F)F)cc1 (configuration not stated)	-72*
COc1ccc2cc3cc(C(=O)N4CC(C)CC(C)C4)oc3nc2c1 (configuration not stated)	-125*
Cc1ccc(/C=C2\SC(=S)N(CCCC(=O)NC3CCCC3)C2=O)cc1	98
O=C(c1cc(COc2ccc(F)cc2Cl)on1)N1CCSCC1	-197*
CC(=O)c1cnc2nc(SCc3ccccc3C)nn2c1C	-75*
Cc1ccc(CSc2nnc(-c3ccccn3)n2C)cc1	-93*
Cc1ccccc1C(=O)Oc1ccc(-c2csnn2)cc1	-68*
O=C1c2ccccc2C(=O)C1c1ccc2ccccc2n1	94
Cc1cc(C(=O)Nc2ccc(N3CCOCC3)c(Cl)c2)c(C)o1	-180*
SMILES	aSyn 5UTR act
COc1ccccc1-c1nnc2sc(-c3ccc(N(C)C)cc3)nn12	99
CCS(=O)(=O)N1Cc2ccccc2CC1C(=O)Nc1ccc(F)c(F)c1F (configuration not stated)	-62*
CCOc1ccc(-c2cc(CCCC(=O)NCCc3ccc(OC)c(OC)c3OC)no2)cc1	57
COc1ccc(O)c(C(=O)c2cnn(-c3ccccn3)c2)c1	-130*
c1ccc2c(c1)NC1(CCCCC1)n1c-2nc2ccccc21	-126*
Cc1ccc(-c2nc(-c3ccncc3)no2)cc1Cl	-99*
CCOc1ccc(S(=O)(=O)N2c3ccccc3CC2C)cc1 (configuration not stated)	93
Nc1nnc(-c2ccc(Cl)cc2Cl)s1	-108*
O=C(Nc1ccc(-c2nnco2)cc1)c1ccccc1	-78*
O=C(Nc1cccs1)Nc1ccccc1Br	-89*
Nc1c(C(=O)Nc2ccc(S(=O)(=O)N3CCCC3)cc2)sc2nc3ccc(OC(F)(F)F)cc3cc12	109
CCCc1ccc(C(=O)/C=C/N(C)C)cc1	-126*
CC(C)(C)c1ccc(NC(=O)c2c(F)cccc2Cl)cc1	-101*
CC(=O)Cc1nsc(Nc2ccc(C)cc2)n1	-93*
O=C(N/N=C1\CCCc2ccccc21)c1cccc(Br)c1	-93*
COc1cc(/C=C/c2cc[n+](C)cc2)ccc1OCC(=O)Nc1ccccc1	-76*
COc1ccc(Cc2nnc(-c3ccccc3)o2)cc1	-94*
Cc1cccc(/C(N)=N/OC(=O)c2cccnc2)c1	-73*
Cc1nn(-c2ccc(N3CCCCC3)nn2)c(C)c1CCC(=O)Nc1cccc(F)c1	-120*
Cc1ccc2nc(NC(=O)COC(=O)c3ccccn3)sc2c1	-109*
CC(C)N(Cc1cn[nH]c1-c1ccc(-c2ccccc2)cc1)Cc1nccn1C	-106*
CC(=O)NC(=S)Nc1ccc(-c2nc3ccc(C)cc3s2)cc1	-272*
COc1ccc(N/C=C/C(=O)c2cc(OC)c(OC)c(OC)c2)cc1	60
COc1cc(/C=C(/C#N)c2nc3ccccc3[nH]2)ccc1OCC(=O)Nc1ccccc1C(C)C	103
O=C(Nc1ccncc1)c1ccc2ccccc2c1	-135*
SMILES	aSyn 5UTR act
COc1ccc(N/N=C(/N=Nc2nc(C)cc(=O)[nH]2)c2ccccc2)cc1	85
CC(C)Cc1nnc(NC(=O)c2ccc([N+](=O)[O-])cc2)s1	-95*
COc1cccc(C2(O)CC(C(F)(F)F)=NN2C(=O)c2ccccn2)c1 (configuration not stated)	-113*
CC(=O)Nc1c(-c2ccc3ccccc3c2)nc2ccccn12	-124*
O=C(/C=C/c1ccccc1[N+](=O)[O-])NCCN1C(=O)S/C(=C\c2ccc(F)cc2)C1=O	-113*
Cc1ccc(NCCC(=O)c2cccs2)cc1C	-187*
Cc1ccc(C(=O)Nc2cccc3cccnc23)cc1C	-87*
CCOC(=O)c1c(C)[nH]c(N=Nc2ccc(C)cc2C)c1C	-106*
Cc1cc(C(=O)OCC(=O)NCc2ccco2)c(C)n1-c1ccc(F)cc1	80
O=c1c(C=NCc2ccccc2)c(NCc2ccccc2)nc2ccccn12	-66*
COc1ccc(N(CC(=O)Nc2cc(Cl)ccc2C)S(=O)(=O)c2c(C)noc2C)cc1	78
COc1ccc(-c2cc(C(=O)N3CCCc4ccccc43)no2)cc1	-107*
